Screening results (PubChem)
COUP-TFII inh: inhibitors of human COUP-TFII (NR2F2) | P24468 | HEK293T NGFI-A luciferase reporter, luminescence | inhibition, % at 8.6 µM | 370,000 compounds, 0.7% hits;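 active = inhibition above a per-plate cutoff, mean inhibition of test wells between control levels plus 3 SD, cut at about 38% in these data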;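 also: cells cotransfected with COUP-TFII expression vector driving the NGFI-A reporter; 0% = median of COUP-TF2 test wells and 100% = reporter-only cells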
697 NFkB inh: lowers PMA/ionomycin-induced NF-kB signal in 697 B cells. 697 B-cell NF-kB luciferase reporter, 16 h. inhibition, % at 4 µM. 330,000 compounds, 0.33% hits. AID 435022; in the data active = inhibition above about 35%
Gli-Sufu antag: antagonists of Gli-Sufu signaling; inhibition, % at 5 µM; Sufu-KO-LIGHT fibroblasts, Gli luciferase reporter luminescence; AID 588413; 340,000 compounds, 0.74% hits;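 active = inhibition above about 55%, limit read from the data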;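 also: 0% = DMSO-treated cells and 100% = wells with medium but no cells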
GalR3 antagonist: blocks the human galanin receptor 3; O60755; HEK293 GalR3-CNG cAMP membrane potential fluorescence; galR3 body fused to GalR1 C-terminus; inhibition, % at 3 µM; 360,000 compounds, 0.44% hits; AID 651719;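 active = inhibition above the screen-wide average plus 3 SD, cut at about 13% in these data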;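 also: forskolin and galanin both at EC90 stimulate the cells; cAMP rise reported by CNG channel membrane potential dye signal; 0% = forskolin plus galanin with DMSO and 100% = forskolin alone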
Target sequence (O60755 1-299 limits assumed): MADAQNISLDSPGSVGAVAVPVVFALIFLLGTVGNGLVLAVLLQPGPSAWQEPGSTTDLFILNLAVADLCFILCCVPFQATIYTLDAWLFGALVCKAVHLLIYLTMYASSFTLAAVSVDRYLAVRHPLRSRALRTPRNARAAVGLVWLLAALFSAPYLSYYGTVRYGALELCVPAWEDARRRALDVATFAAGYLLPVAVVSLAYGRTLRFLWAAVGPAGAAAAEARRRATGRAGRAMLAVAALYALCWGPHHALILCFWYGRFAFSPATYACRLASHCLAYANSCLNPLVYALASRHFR
Jurkat NFkB inh: inhibitors of the PMA/ionomycin-induced NF-kB reporter in Jurkat cells. PMA/ionomycin-induced NF-kB luciferase reporter, luminescence. inhibition, % at 4 µM. 330,000 compounds, 0.53% hits. AID 435003; in the data active = inhibition above about 50%
GalR3 conf: GalR3 (human) antagonism, confirmation; inhibition, % at 3 µM; 1,600 compounds, 59% hits; HEK293 GalR3 CNG cAMP biosensor, membrane potential fluorescence; galR3 fused to GalR1 carboxy tail; challenged with forskolin and galanin at EC90; shares compounds with GalR3 antagonist;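 active = inhibition above the primary screen's cutoff, the mean inhibition of all screened compounds plus 3 SD, cut at about 13% in these data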;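 also: 0% = forskolin plus galanin and 100% = forskolin alone with DMSO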
CNG parental: counter-screen for GalR3 antagonists: nonspecific agonists in parental HEK-CNG cells; shares compounds with GalR3 antagonist; HEK293-CNG parental cells, cAMP membrane potential fluorescence; normalised: DMSO wells 0%, forskolin wells 100%; activation, % at 3 µM; 1,600 compounds, 10% hits; in the data active = activation above about 1.3%
VP16 Luc counter: VP16 inhibition counter-screen for COUP-TFII | shares compounds with COUP-TFII inh | HEK293 Gal4-VP16 luciferase reporter, luminescence | inhibition, % at 8.5 µM | 2,500 compounds, 25% hits; in the data active = inhibition above about 13%
COUP-TFII conf: confirmation of human COUP-TFII (NR2F2) inhibitors. shares compounds with COUP-TFII inh. HEK293 NGFI-A luciferase reporter, luminescence. inhibition, % at 8.5 µM. 2,500 compounds, 45% hits;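 active = mean inhibition over three repeats above a set limit taken from the earlier primary screen, cut at about 38% in these data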;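 also: 100% = cells given the luciferase reporter alone without the COUP-TF2 vector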
Active calls of the source: *; / = no result given. The list is not random: actives were taken first. Their share in the collection is about 2%.

SMILES	COUP-TFII inh	697 NFkB inh	Gli-Sufu antag	GalR3 antagonist	Jurkat NFkB inh	VP16 Luc counter	COUP-TFII conf	others
CCCCn1c(NC(=O)c2ccco2)c(C(=O)OCC)c2nc3ccccc3nc21	44*	-16	4	2	5	0	2
O=[N+]([O-])c1ccc(-[n+]2c(-c3ccccc3)cc(-c3ccccc3)cc2-c2ccccc2)cc1	14	5	7	-8	-4	/	/
COC(=O)C12OCC34C(CC5C(C)=C(O)C(=O)CC5(C)C3C(O)C1O)OC(=O)C(OC(=O)/C=C(\C)C(C)C)C24 (stereo not given)	94*	/	88*	-1	/	20*	88*
Nc1c(Br)cc2c3c(cccc13)-c1ccccc1-2	-10	/	5	-6	/	/	/
O=C(NCCN1CCC2(CC1)C(=O)NCN2c1ccccc1)c1ccc(F)cc1F	-19	/	/	-5	/	/	/
CC(=O)c1c(C)n(C2CCCCC2)c2ccc(O)cc12	51*	4	-18	-11	33	17*	20
Cc1ccccc1CN1Cc2cnnn2-c2ccccc2C1C#N (stereo not given)	39*	/	-2	-9	/	5	2
CC1=CC2OC3CC4OC(=O)C=CC=CC(C(C)O)OCC(O)C(C)CC(=O)OCC2(CC1O)C4(C)C31CO1 (stereo not given)	90*	/	90*	-4	/	23*	93*
c1ccc2c(c1)-c1cccc3cccc-2c13	-2	12	3	-6	-1	/	/
CC(=O)OC1CC(OC2C(O)CC(OC3C(O)CC(OC4CCC5(C)C(CCC6C5CCC5(C)C(C7=CC(=O)OC7)CCC65O)C4)OC3C)OC2C)OC(C)C1OC1OC(CO)C(O)C(O)C1O (stereo not given)	77*	/	-5	22*	/	56*	78*
CCC(C)C1NC(=O)C(NC(=O)C(CC(C)C)N(C)C(=O)C2CCCN2C(=O)C(C)O)C(C)OC(=O)C(Cc2ccc(OC)cc2)N(C)C(=O)C2CCCN2C(=O)C(CC(C)C)NC(=O)[C@H](C)C(=O)[C@H](C(C)C)OC(=O)CC1O (stereo not given in full)	91*	/	90*	-5	/	21*	88*
CO[C@H]([C@H](C)/C=C/N(C)C=O)[C@@H](C)C(=O)CC[C@H](C)[C@H](O)[C@H](C)[C@H]1OC(=O)/C=C/C(C)=C/[C@H](O)[C@H](OC)C[C@@H]2C=CC[C@@H](C[C@H](OC)[C@@H](CO)[C@@H](OC)C[C@@H](OC)[C@@H]1C)O2	-22	/	/	/	/	/	/
COc1ccc(-[n+]2c(-c3ccccc3)cc(-c3ccccc3)cc2-c2ccccc2)cc1	57*	17	83*	-14	45	20*	60*
CC(=O)O[C@@]12CO[C@@H]1C[C@H](O)[C@@]1(C)C(=O)[C@H](O)C3=C(C)[C@@H](O)C[C@@](O)([C@@H](OC(=O)c4ccccc4)C12)C3(C)C (stereo not given in full)	-5	11	3	-2	31	/	/
O=c1[nH]c2ccccc2n1C1CCN(Cc2ccc(-c3nc4ccc(F)cc4nc3-c3ccccc3)cc2)CC1	33	/	/	-3	/	/	/
C[n+]1ccc(-c2ccccc2)c2ccccc21	40*	23	46	-6	29	-2	14
Cc1cc(C)c(S(=O)(=O)N2Cc3ccccc3-n3nncc3C2)c(C)c1	40*	/	/	-4	/	0	18
CCC(C)C(NC(=O)CCCNC(=O)CCC(=O)OC1O[C@H]2OC3(C)CC[C@H]4[C@H](C)CCC(C1C)C24OO3)C(=O)O (stereo not given in full)	49*	14	/	-4	7	-1	46*
O=C(NC(Cc1ccccc1)P(=O)(O)Oc1ccccc1)OCc1ccccc1 (stereo not given)	6	/	/	/	/	/	/
N=c1c2c(-c3ccccc3)c(-c3ccccc3)n(Cc3ccccc3)c2ncn1C1CCC(O)CC1 (stereo not given)	7	/	/	/	/	/	/
CC(=O)OC1C(=O)OCC23CCC4(C)OC4C2OC2CC(OC(=O)C=CC=CC(=O)OCCC1C)C3(C)C21CO1 (stereo not given)	89*	/	89*	-1	/	10	86*
Cc1ccccc1CCC[C@H](CC1CCCCC1)CN(C)C(=O)Oc1ccccc1	-16	/	/	/	/	/	/
C[n+]1c(-c2ccccc2)cc(-c2ccc(O)cc2)cc1-c1ccccc1	-4	17	11	-6	2	/	/
Nc1ccc(CC2=NCCN2)cc1	-2	/	3	-5	/	/	/
O=[N+]([O-])c1ccccc1-c1cc(-c2ccccc2)cc(-c2ccccc2)[n+]1Cc1ccccc1Cl	56*	-7	38	-12	-5	14*	44*
SMILES	COUP-TFII inh	697 NFkB inh	Gli-Sufu antag	GalR3 antagonist	Jurkat NFkB inh	VP16 Luc counter	COUP-TFII conf	others
CCOC(=O)[C@]12Cc3cc(C)ccc3[C@H]1N(C1CCCCC1)C(=O)c1cc(OC)ccc12	52*	/	/	38*	/	25*	36	GalR3 conf=47*;CNG parental=3.3*
CCN1C(=O)NC(=O)/C(=C/c2cc(C)n(-c3sc(C)c(C)c3C#N)c2C)C1=O	-15	2	0	-3	3	/	/
COc1ccc(-n2nnnc2C(CCc2ccccc2)N2CCC(n3c(=O)[nH]c4ccccc43)CC2)cc1 (stereo not given)	39*	/	/	-5	/	1	22
NS(=O)(=O)c1nc[nH]c1[N+](=O)[O-]	-12	/	-3	-1	/	/	/
c1cncc(-c2ccc3n2Cc2cnnn2-c2ccccc2-3)c1	6	/	/	/	/	/	/
O=S(=O)(c1ccc(Cl)cc1)N1Cc2cc(Br)ccc2-n2nncc2C1	16	/	/	-7	/	/	/
CCC(C)n1c(O)c(C=NCc2cccnc2)c(=O)[nH]c1=S (stereo not given)	10	2	6	-3	-3	/	/
O=C([O-])c1ccc(-[n+]2c(-c3ccccc3)cc(-c3ccccc3)cc2-c2ccccc2)cc1	-6	10	13	-4	13	/	/
CC(=O)OC1C(O)C(C)OC(OC2C(OC(=O)C3CCC4C(C3)OC3(CC(OC(=O)/C=C/c5ccccc5)C(C)CO3)C43CO3)OC(C)C(O)C2OC(C)=O)C1O (stereo not given)	91*	/	90*	-4	/	23*	87*
COC(=O)C1(N(C)c2ccccc2)CCN(Cc2ccccc2)CC1	12	/	/	/	/	/	/
Cc1ccc2nc(-c3ccc(CN4CCC(n5nnc6ccccc65)CC4)cc3)c(-c3ccccc3)nc2c1	45*	/	/	-3	/	-3	10
NC(=S)c1cn(C2OC(CO)C(O)C2O)c2ncnc(N)c12 (stereo not given)	68*	/	-49	51*	/	53*	68*	GalR3 conf=83*;CNG parental=0
